# Compound activity as filed in PubChem BioAssay.
# The sample as a whole holds a higher share of hits than the screen did.
# TTR transcr act – activators of transthyretin transcription; SH-SY5Y TTR promoter Gaussia luciferase, luminescence; 100% = recombinant luciferase protein wells; activation, % at 16.7 µM; hit rate 1.3% among 92,000; AID 1117267;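 active = activation above the mean of all tested compounds plus 3 SD, cut at about 9.5% in these data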;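 also: cells exposed to compounds for one day before reading; 0% = median of all test compound wells on the plate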
# TTR inh HuH7 – decreases TTR transcription in HuH7 cells in activator counter-screen; HuH7 TTR promoter-Gaussia luciferase reporter, luminescence; shares compounds with TTR transcr act; AID 1117279; hit rate 4% among 1,100; inhibition, % at 16.7 µM;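 active = average inhibition above the solvent-only control wells' mean plus 3 SD, cut at about 15% in these data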;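 also: 0% = cells with DMSO only and 100% = cells with inhibitor control FD; inhibitors lower well luminescence so higher value means more inhibition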
# TTR up confirm – confirmation of human transthyretin transcription activators; SHSY5Y TTR promoter Gaussia luciferase, luminescence; 100% = purified Lucia enzyme wells, no cells; shares compounds with TTR transcr act; activation, % at 16.7 µM; 1,100 tested, under 10 active;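 active = mean activation above a set limit taken from the earlier primary screen, cut at about 11% in these data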;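 also: 0% = DMSO-treated cells and 100% = recombinant Lucia luciferase without cells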
# The depositor's hits bear a star; ! = repeats disagree.
SMILES,TTR transcr act,others
O=C(CSc1nnc(-c2ccccc2)o1)NCC1CCCCC1,12.0*,TTR inh HuH7=-6.3;TTR up confirm=-0.6
CCOC(=O)c1ccc(N=Nc2c(C)[nH]n(-c3ccccc3)c2=O)cc1,0.4,
O=C(NCCc1c[nH]c2ccccc12)OCc1cn(Cc2cccc(F)c2F)nn1,8.7,
CC(=O)c1cc(C#N)c(Oc2ccccc2)nc1C,-2.3,
COc1cc2c(c(OC3OC(CO)C(O)C(O)C3O)c1)C(=O)CC(c1ccc(O)cc1)O2 (stereo not drawn),0.3,
CCOC(=O)C(NC(=O)c1ccccc1)(OCC1(CC)COC1)C(F)(F)F (stereo not drawn),-3.2,
O=C(Nc1ccc(C(O)(C(F)(F)F)C(F)(F)F)cc1)c1ccc(F)cc1F,0.1,
CC(Oc1cccc2cccnc12)C(=O)N/N=C/c1ccc2c(c1)OCO2 (stereo not drawn),12.6*,TTR inh HuH7=-8.2;TTR up confirm=-0.7
O=C(O)C1(C(=O)O)CCCC1,1.5,
COc1cc(CNCC(O)c2ccccc2)ccc1OCc1ccc(Cl)nc1 (stereo not drawn),10.5*,TTR inh HuH7=-9.1;TTR up confirm=2.6
CN(C)[C@H]1CCN(c2ccc3c(c2)O[C@H]2CCN(C2)S3(=O)=O)C1,-0.8,
O=C(Nc1ccccc1C(F)(F)F)O[C@@H]1CC[C@@]23CCCN2C(=O)CCC[C@H]3C1,-0.4,
CC[C@]12c3[nH]c4cc(CCC(=O)N(C)C)ccc4c3CCN1C(=O)[C@@H](CC(=O)NCc1ccc(OC)c(OC)c1)C[C@@H]2C(=O)N1CCN(C(=O)C2CC2)CC1,2.4,
O=C(NCc1ccc(Cl)c(Cl)c1)O[C@H]1CC[C@@]23CCCN2C(=O)CCC[C@H]3C1,-0.1,
C=CCN1[C@@H](C)[C@H](c2ccccc2)Oc2cccc(N3CCCC(C)C3)c2S1(=O)=O (stereo partly drawn),1.3,
C[C@@H]1CCN(C2CC2)S(=O)(=O)c2c(cccc2N2CC[C@@H](N(C)C)C2)O1,2.2,
CC(=O)Nc1sc2c(c1-c1nc3ccccc3s1)CCCNC2,7.3,
Cc1onc(C(=O)N2CCN(C(c3ccccc3)c3ccccc3)CC2)c1Br,-0.6,
Cc1ccccc1OCC(=O)NNC(=S)NC(=O)c1ccco1,0.8,
O=C(CCC(=O)N/N=C/c1ccco1)N/N=C/c1ccco1,-1.1,
COc1cc(OC)cc(-c2csc(N3CCC(C(N)=O)CC3)n2)c1,0.9,
Cn1nnnc1SCc1nc2ccccc2[nH]1,-0.8,
CCN1C(=O)[C@@H]2[C@@H](c3ccc(-c4ccc(C(C)=O)cc4)cc3)N3CCCC[C@@]3(C(=O)OC)[C@@H]2C1=O,12.2*,TTR inh HuH7=1.5;TTR up confirm=-0.6
Nc1[nH]c2cc(C(F)(F)F)ccc2c1C(=O)N1CCN(CCc2ccccc2)CC1,-0.7,
Clc1ccccc1-c1nc(-c2ccncc2)no1,-1.3,
SMILES,TTR transcr act,others
Cc1cc(NC(=O)C(C)SCC(=O)OC(C)C(=O)Nc2ccc(F)cc2Cl)no1 (stereo not drawn),11.6*,TTR inh HuH7=-8.6;TTR up confirm=0.5
Cc1ccc(SCc2nc(N)nc(Nc3ccccc3C)n2)c(C)c1,32.1*,TTR inh HuH7=-23.2;TTR up confirm=0.4
NC1=NC[C@H](c2ccccc2)N1CC1CCCCC1,15.0*,TTR inh HuH7=-2.7;TTR up confirm=-0.8
Cc1ccc(C(=O)Nc2cc3c(oc2=O)CCCC3=O)cc1,27.5*,TTR inh HuH7=8.2;TTR up confirm=-0.1
COC(=O)[C@]12C[C@H](CC(=O)NCc3ccccc3)C(=O)N(Cc3cccc4ccccc34)C1=C[C@H](C(C)C)O[C@@H]2C1CC1,-1.4,
Cc1cc(NC(=O)CCOc2ccc(F)cc2)no1,3.5,
COc1ccc2c(C(c3ccccc3O)C3CCCN3S(=O)(=O)c3ccc(C)cc3)cn(C)c2c1 (stereo not drawn),-1.7,
CCOC(=O)CC1(NC(=O)C2CCC(=O)N(CCc3ccccc3)C2)CCCCC1 (stereo not drawn),13.6*,TTR inh HuH7=-12.2;TTR up confirm=0.6
COc1cc2cc(CN(CCc3cccc(C)c3)C(=S)NCCCN(C)C)c(=O)[nH]c2cc1OC,-1.5,
CC(C)(C)c1ccc(S(=O)(=O)N2CCN(Cc3cc4c(cc3O)OCO4)CC2)cc1,14.8*,TTR inh HuH7=-6.7;TTR up confirm=0.9
O=C(Nc1ccc(Br)cc1)O[C@@H]1CC[C@@]23CCCN2C(=O)CCC[C@H]3C1,1.1,
O=S1(=O)c2c(cccc2N2CCC[C@H]2CO)OCCCN1C1CC1,-0.2,
COC(=O)[C@]12C[C@H](CC(=O)NCCCCc3ccccc3)C(=O)N(Cc3ccc4c(c3)OCO4)C1=C[C@H](C(C)C)O[C@@H]2C1CC1,0.0,
CCSc1ccc([C@@H]2[C@H]3C(=O)N(C)C(=O)[C@H]3[C@]3(C(=O)OC)CCCCN23)cc1,-1.1,
COc1ccc(C(C)(NC(C)=O)c2nc(-c3cc(F)cc(F)c3)cs2)cc1 (stereo not drawn),-2.0,
Cc1cccc(C)c1NC(=O)CSc1nnc(C)n1-c1ccccc1,-1.8,
O=C(OCC#CCSc1nnc(-c2cccc3ccccc23)o1)c1ccc(F)c(F)c1,-0.1,
C[C@H]1[C@H](NCc2cccnc2)CC[C@@]23CCCN2C(=O)CCC[C@@H]13,0.7,
